# Assay outcomes: PubChem, The Scripps Research Institute Molecular Screening Center
# Sampled rows, rich in hits. Any-hit rate of the full collection: about 4.8%.
# hgDAF-12 ag: agonists of H. glycines DAF-12 nuclear receptor; AID 687014; HEK293 GAL4-hgDAF12 UAS-luciferase reporter, agonist luminescence; normalized to butyrate control; activation, % at 6.8 µM; 1.8% of 370,000 active;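 active means activation above a cutoff set at the mean of all screened compounds plus 3 SD, cut at about 10% in these data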;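 further: 0% = DMSO wells and 100% = sodium butyrate wells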
# ssDAF12 agonist: activates DAF-12 receptor from parasite S. stercoralis; HEK293 ssDAF-12/GRIP1 lit1-tk-luc reporter, luminescence; % of 3 µM dafachronic acid response; 1% of 370,000 active; activation, % at 6.8 µM;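 active means activation above the mean over all tested compounds plus 3 SD, cut at about 0.9% in these data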;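 further: 0% = DMSO-only wells and 100% = 3 µM delta7-dafachronic acid wells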
# DAX1 inh-1: inhibits human nuclear receptor DAX1; inhibition, % at 6.75 µM; P51843; HEK293 Gal4-DAX1 luciferase reporter, luminescence; 0.99% of 340,000 active; AID 504766;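 active means inhibition above the mean over all tested compounds plus 3 SD, cut at about 4.2% in these data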;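 further: 0% = DAX1-transfected cells with DMSO and 100% = empty-vector control cells with DMSO; inhibition shows as a rise in luminescence from relieved DAX1 repression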
# Target sequence (P51843 207-470 limits assumed): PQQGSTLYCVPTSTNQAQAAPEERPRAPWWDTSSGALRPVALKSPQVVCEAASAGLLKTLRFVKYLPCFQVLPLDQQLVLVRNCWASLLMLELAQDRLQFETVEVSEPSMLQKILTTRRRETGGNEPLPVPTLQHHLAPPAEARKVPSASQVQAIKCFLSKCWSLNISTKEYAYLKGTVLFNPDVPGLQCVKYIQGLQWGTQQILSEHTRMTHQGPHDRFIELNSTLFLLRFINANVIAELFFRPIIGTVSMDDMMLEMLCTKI
# DAX1 inh-2: inhibitors of DAX1 repression of SF-1 activated StAR promoter; HEK293T StAR-luciferase reporter, SF-1/DAX-1 repression relief; inhibition, % at 6.8 µM; 1.1% of 370,000 active; AID 652010;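 active means inhibition above the mean over all tested compounds plus 3 SD, cut at about 3.6% in these data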;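 further: 0% = DAX-1 cells with DMSO and 100% = cells lacking DAX-1 with DMSO; higher inhibition means more luminescence from relief of DAX-1 repression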
# hcDAF-12 act: H. contortus DAF-12 activation, primary screen; HEK293 hcDAF-12 lit1-tk-luc reporter, luminescence; 0% DMSO, 100% Δ7-dafachronic acid; activation, % at 6.8 µM; 1.4% of 370,000 active; AID 652067;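 active means activation above the mean of all tested compounds plus 3 SD, cut at about 5.5% in these data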;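 further: 100% = response to 3 µM Δ7-dafachronic acid high control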
# SMARCA2 act: increases SMARCA2 function in MMTV reporter cells; AID 652017; 1% of 370,000 active; MG213 cells, MMTV-luciferase reporter, dexamethasone, overnight; activation, % at 9.1 µM; in the data active means activation above about 7.8%;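 further: 0% = vehicle wells and 100% = reference activator wells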
# DAX1 inh confirm: NR0B1 (human) inhibition, confirmation; HEK293T StAR-promoter luciferase reporter, SF-1/DAX-1 repression; AID 652134; 87% of 2,400 active; shares compounds with DAX1 inh-2; inhibition, % at 6.8 µM;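 active means inhibition above the average of every tested compound plus 3 SD, cut at about 3.8% in these data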;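 further: 0% = DAX-1 cells with DMSO and 100% = no DAX-1 control cells with DMSO; active compounds raise luminescence by relieving repression of the StAR reporter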
# Target sequence (P51843 whole entry, looked up): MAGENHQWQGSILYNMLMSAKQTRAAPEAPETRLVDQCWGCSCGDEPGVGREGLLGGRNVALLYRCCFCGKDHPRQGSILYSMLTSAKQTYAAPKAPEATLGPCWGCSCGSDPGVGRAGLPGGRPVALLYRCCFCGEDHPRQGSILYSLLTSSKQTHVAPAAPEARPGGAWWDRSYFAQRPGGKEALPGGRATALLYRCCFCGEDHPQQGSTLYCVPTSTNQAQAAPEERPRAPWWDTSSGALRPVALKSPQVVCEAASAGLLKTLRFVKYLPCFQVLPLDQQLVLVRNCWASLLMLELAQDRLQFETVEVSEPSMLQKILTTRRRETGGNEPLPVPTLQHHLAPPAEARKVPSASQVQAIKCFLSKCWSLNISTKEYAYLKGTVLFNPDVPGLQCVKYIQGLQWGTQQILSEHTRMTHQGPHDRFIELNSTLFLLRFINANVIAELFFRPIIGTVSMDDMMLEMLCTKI
# SF1 mutant ctr: nonselective inhibitor or artifact in SF-1 mutant DAX1 counter-screen; 78% of 2,400 active; HEK293 StAR-luciferase, SF-1 AF2 mutant, luminescence; inhibition, % at 6.8 µM; shares compounds with DAX1 inh-2;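 active means inhibition above the mean of all tested compounds plus 3 SD, cut at about 3% in these data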;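 further: 0% = DAX-1 transfected cells with DMSO and 100% = cells without DAX-1 with DMSO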
# SMARCA2 act conf: SMARCA2 activation, confirmation screen. shares compounds with SMARCA2 act. MG213 cells, MMTV-luciferase with dexamethasone, luminescence, overnight; MG213 cells expressing E1A, Rb sequestered; DMSO wells 0%, reference activator 100%. activation, % at 9.1 µM. 30% of 3,500 active;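 active means activation above its plate's cutoff, the mean activation of tested wells plus 3 SD, cut at about 7.9% in these data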
# VP16 Luc act: activates GAL4-VP16 luciferase, flagging SMARCA2 activator hits; 41% of 3,500 active; HEK293 GAL4-VP16 pG5luc reporter, luciferase luminescence; scaled: DMSO wells 0%, SAHA wells 100%; AID 686939; activation, % at 9.1 µM; shares compounds with SMARCA2 act;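 active means activation above the solvent-only control well mean plus 3 SD, averaged across control plates, cut at about 5.2% in these data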
# LXRb hcDAF ctr: activates human LXR-beta, counter-screen for hcDAF-12 agonists; shares compounds with hcDAF-12 act; HEK293 Gal4-LXR tk-luc reporter, luminescence, 24 h; normalized: DMSO 0%, positive control 100%; activation, % at 6.8 µM; 3,400 tested, under 10 active; AID 743027;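 active means mean percent activation of the reporter above a cutoff set as the average over tested compounds plus their standard deviation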
# hcDAF12 ag: hcDAF-12 agonism, confirmation assay; activation, % at 6.8 µM; shares compounds with hcDAF-12 act; HEK293 hcDAF-12 lit1-tk-luc reporter, luminescence; % of Δ7-dafachronic acid response; 61% of 3,400 active; AID 743032;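 active means mean activation across triplicate tests above the threshold derived from the earlier primary screen, cut at about 5.5% in these data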;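 further: 0% = DMSO only wells and 100% = 3 µM Δ7-dafachronic acid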
# hgDAF12 ag: confirmation of H. glycines DAF-12 agonists; shares compounds with hgDAF-12 ag; HEK293 GAL4-hgDAF12 luciferase reporter, agonist mode; percent of butyrate response; activation, % at 6.8 µM; 80% of 3,300 active;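 active means mean activation over triplicate wells above the hit cutoff derived from the earlier primary screen, cut at about 11% in these data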;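 further: 0% = DMSO low control and 100% = 2 mM sodium butyrate high control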
# LXR ag 2: activates human LXR-beta, counter-screen for DAF-12 agonists. 3,300 tested, under 10 active. shares compounds with hgDAF-12 ag. AID 743051. activation, % at 6.8 µM. HEK293 Gal4-LXR luciferase reporter, 24 h;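 active means mean activation of the triplicate above a set limit carried over from the primary screen, none filed active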
# An asterisk follows results filed as active; nt = not tested or not shown; ! = a repeat was not active.
SMILES,hgDAF-12 ag,ssDAF12 agonist,DAX1 inh-1,DAX1 inh-2,hcDAF-12 act,SMARCA2 act,DAX1 inh confirm,SF1 mutant ctr,LXRb hcDAF ctr,hcDAF12 ag,hgDAF12 ag,LXR ag 2,others
Cc1ccc(NC(=O)/C(Cl)=C/c2ccccc2)cc1C,20*,1.0*,2,7.0*,9.7*,3,20*,8.2*,2,8.4*,21*,1,
Cc1cc(C(=O)Nc2ccc(S(=O)(=O)Nc3onc(C)c3C)cc2)c(C)o1,-2,-1,-1,-1,-1,0,nt,nt,nt,nt,nt,nt,
CC(C)N1CCc2c(sc(NC(=O)C(F)F)c2-c2nc3ccccc3s2)C1,5,-2,nt,nt,0,nt,nt,nt,nt,nt,nt,nt,
O=[N+]([O-])c1cc(Cl)ccc1-c1nc(-c2ccccc2)no1,25*,4.0*,4.5*,4.7*,11*,1,14*,7.7*,2,9.9*,18*,1,
O=C(Nc1nnc([C@@H]2C[C@H](O)[C@@H](CO)O2)s1)c1cccc2ccccc12,25*,1,nt,5.0*,4,0,8.7*,5.6*,nt,nt,13*,1,
O=C(NCCCN1CCOCC1)c1cccc(S(=O)(=O)N2CCOCC2)c1,-2,-1,3,-1,-1,0,nt,nt,nt,nt,nt,nt,
Cc1ccc2nc(-c3ccccc3N)[nH]c2c1,22*,1,-1,5.1*,9.2*,7,14*,5.9*,2,10.0*,19*,1,
CCCCc1noc(-c2c(-c3ccccc3Cl)noc2C)n1,-2,-2,0,1,-1,2,nt,nt,nt,nt,nt,nt,
COc1ccc(S(=O)(=O)Nc2cc(C(=O)NC(C)C)ccc2N2CCOCC2)cc1,-3,0,-1,0,0,2,nt,nt,nt,nt,nt,nt,
CSc1nc(N)nc2c1ncn2CC(=O)N1CCN(c2ccccn2)CC1,-3,-1,0,-1,-2,-3,nt,nt,nt,nt,nt,nt,
COC(=O)[C@]12C[C@H](CC(=O)NCCc3ccccc3OC)C(=O)N(CCC3=CCCCC3)C1=C[C@H](C1CCCC1)O[C@@H]2C,7,-1,nt,-1,0,0,nt,nt,nt,nt,nt,nt,
Cc1cc(-c2nc3ccccc3[nH]2)ccc1N,15*,1.2*,2,8.0*,6.4*,7,14*,7.2*,nt,nt,17*,1,
O=c1oc2ccc([N+](=O)[O-])cc2c(N2CCOCC2)c1[N+](=O)[O-],-1,-1,nt,0,-1,-3,nt,nt,nt,nt,nt,nt,
O=C(Nc1cnc2ccccc2c1)c1ccncc1,14*,-1,1,5.5*,5,7,11*,7.5*,nt,nt,14*,1,
O=C(Nc1n[nH]c(=S)s1)c1ccc2ccccc2c1,14*,0,1,16*,3,6,13*,6.3*,nt,nt,13*,1,
Cc1nnc(NC(=O)c2oc3ccccc3c2C)s1,15*,1.4*,1,8.9*,11*,3,10.0*,9.5*,1,12*,10*,1,
Cc1cn([C@H]2C[C@H](O)[C@@H](/C=C/C(=O)NCCN3CCCCC3)O2)c(=O)[nH]c1=O,1,-1,nt,0,-1,-1,nt,nt,nt,nt,nt,nt,
CC(=O)Nc1sc2c(c1CN1CCCC1)CCCC2,3,-1,1,0,1,2,nt,nt,nt,nt,nt,nt,
c1ccc(CCCNCC2COc3ccccc3O2)cc1 (stereo unspecified),-2,-1,0,0,2,-3,nt,nt,nt,nt,nt,nt,
Brc1ccc(CN2CCCc3nc(-c4ccccc4)ccc32)cc1,5,1,nt,-1,2,-2,nt,nt,nt,nt,nt,nt,
COc1ccc(NC(=O)CCCN2C(=O)C3C4C=CC(C4)C3C2=O)c(OC)c1 (stereo unspecified),1,-1,0,0,0,-4,nt,nt,nt,nt,nt,nt,
CCCn1c(SCC(=O)Nc2nonc2C)nnc1-c1ccoc1C,2,0,2,0,0,-1,nt,nt,nt,nt,nt,nt,
CCOC(=O)CSc1nc2ccc(C)cc2cc1C#N,14*,0,4,5.6*,8.9*,7,13*,10.0*,1,4,20*,1,
O=C(Nc1nc2c(s1)COc1ccccc1-2)c1cccs1,15*,-2,4.8*,12*,0,7,8.8*,9.4*,nt,nt,7,0,
CC1Oc2ccccc2C=C1/C=N/Nc1ccc(C(=O)O)cc1 (stereo unspecified),15*,0.9*,-1,6.3*,6.9*,-2,19*,9.3*,2,15*,14*,1,
O=c1c2ccccc2nnn1CSc1ccccc1F,14*,1,3,6.5*,5.9*,11*,11*,5.3*,nt,nt,15*,1,SMARCA2 act conf=4;VP16 Luc act=13*
O=C(/C=C/c1ccccc1)Nc1scc(-c2ccccc2)c1C(=O)O,15*,0,3,5.1*,4,2,8.9*,8.6*,nt,nt,11*,1,
CCc1sc(C(=O)N2CCc3ccccc32)cc1C,33*,3.5*,2,6.3*,10*,2,11*,6.6*,1,7.2*,21*,1,
CC1(C(=O)NNC(=O)c2ccc(=O)oc2)CC1Br (stereo unspecified),1,0,nt,0,2,1,nt,nt,nt,nt,nt,nt,
